We go through 8 compounds from PubChem BioAssay (NCI).

Test systems include SR leukemia; RPMI-8226 leukemia; OVCAR-8 ovarian; OVCAR-5 ovarian; OVCAR-4 ovarian; SK-OV-3 ovarian; IGROV1 ovarian; OVCAR-3 ovarian; HS 578T breast; NCI/ADR-RES ovarian; T-47D breast; BT-549 breast; MDA-MB-435 melanoma; SW-620 colon; MCF7 breast; HCT-116 colon; HCC-2998 colon; KM12 colon.
Assay in all cases: NCI-60 one-dose screen, 48 h (100 = growth as untreated, 0 = no growth, -100 = all killed)
Conditions in all cases: 10 µM unless noted

This is part of a sample that, as a whole, favours compounds with a hit. Of some 83,000 tested, about 20% had one in any assay.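 Cells were grown in 96-well plates and exposed to the test compound at a single concentration for 48 hours; results are reported as percent growth, with values below 10 considered active.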 Values without a mark were called inactive. Calls of active or inactive are those of the source.

As to `COc1ccc(-c2nc(SCC(=O)Nc3ccc(C(C)=O)cc3)[nH]c(=O)c2C#N)cc1`, the growth was 97.5% in the test with SR leukemia; 114% with RPMI-8226 leukemia; 91% in the test on OVCAR-8 ovarian; 97.3% in the test on OVCAR-5 ovarian; 108% in the test with OVCAR-4 ovarian; 79.5% in the test on SK-OV-3 ovarian. Further, the growth is 106% with IGROV1 ovarian; 108% in the test with OVCAR-3 ovarian; 115% with HS 578T breast; 108% in the test on NCI/ADR-RES ovarian; 89.4% in the test on T-47D breast; 82.2% in the test with BT-549 breast. The growth is 111% in the test on MDA-MB-435 melanoma; 112% in the test with SW-620 colon; 97.5% with MCF7 breast; 76.3% with HCT-116 colon; 105% with HCC-2998 colon; 101% in the test with KM12 colon.

As to `C=C(C)[C@@H]1CC[C@]2(C(=O)NNC(=O)c3cccnc3)CC[C@]3(C)[C@H](CC[C@@H]4[C@@]5(C)CCCNC(C)(C)[C@@H]5CC[C@]43C)[C@@H]12`, the growth with SR leukemia is 18.9%; in the test on RPMI-8226 leukemia it was 46.6%; in the test on OVCAR-8 ovarian it was 76.7%; in the test with OVCAR-5 ovarian, 96.9%; with OVCAR-4 ovarian, 75.3%; in the test with SK-OV-3 ovarian, 107%. In addition, the growth in the test with IGROV1 ovarian was 91%; in the test with OVCAR-3 ovarian it was 81.2%; in the test on HS 578T breast, 67.3%; in the test with NCI/ADR-RES ovarian, 90.5%; in the test with T-47D breast, 57.6%; in the test on BT-549 breast it was 82.3%. For the same compound, the growth with MDA-MB-435 melanoma was 83.6%; in the test with SW-620 colon it was 85.7%; in the test with MCF7 breast, 59%; with HCT-116 colon, 45.7%; with HCC-2998 colon, 73.4%; in the test on KM12 colon, 78.4%.

`CC1(C)C(=O)/C(=C\c2ccco2)C[C@]2(C)[C@H]3CC[C@@H]4[C@@H](C(=O)/C=C/c5ccco5)CC[C@@]4(C)[C@]3(C)CC[C@@H]12`: the growth in the test with SR leukemia was 71%; with RPMI-8226 leukemia it was 75.5%; in the test on OVCAR-8 ovarian, 80.5%; in the test on OVCAR-5 ovarian it was 115%; in the test with OVCAR-4 ovarian, 83.6%; with SK-OV-3 ovarian, 109%. Also, the growth in the test with IGROV1 ovarian was 96.2%; in the test with OVCAR-3 ovarian, 95.2%; in the test on HS 578T breast it was 77.8%; with NCI/ADR-RES ovarian, 95.1%; in the test on T-47D breast, 35%; with BT-549 breast, 95.7%. Further, the growth in the test on MDA-MB-435 melanoma is 4.33% (active); with SW-620 colon, 71.1%; in the test with MCF7 breast it was 62%; in the test with HCT-116 colon it was 61.8%; in the test on HCC-2998 colon it was 108%; with KM12 colon, 101%.

For the compound `CCSc1sc(-c2ccc(C)cc2)nc1[P+](c1ccccc1)(c1ccccc1)c1ccccc1`, the growth in the test with SR leukemia is -17.9% (active); with RPMI-8226 leukemia, -33.9% (active); with OVCAR-8 ovarian, 1.31% (active); in the test with OVCAR-5 ovarian it was 18.3%; with OVCAR-4 ovarian, -4.21% (active); in the test on SK-OV-3 ovarian, -23.1% (active). The growth was -8.55% (active) in the test with IGROV1 ovarian; -12.7% (active) with OVCAR-3 ovarian; -3.68% (active) with HS 578T breast; -5.4% (active) with NCI/ADR-RES ovarian; -22% (active) with T-47D breast; -19.1% (active) with BT-549 breast. Moreover, the growth is -26.8% (active) in the test on MDA-MB-435 melanoma; 4.99% (active) with SW-620 colon; -4.84% (active) with MCF7 breast; -20.9% (active) in the test with HCT-116 colon; -23.1% (active) in the test with HCC-2998 colon; -63.2% (active) in the test with KM12 colon.

As for `C[Si](C)(C)Cc1ccccc1`, the growth with SR leukemia is 143%; in the test with RPMI-8226 leukemia it was 71.6%; with OVCAR-8 ovarian, 107%; in the test on OVCAR-5 ovarian, 94.1%; with OVCAR-4 ovarian, 113%; with SK-OV-3 ovarian it was 112%. The growth in the test on IGROV1 ovarian was 125%; in the test on OVCAR-3 ovarian, 127%; in the test on HS 578T breast it was 120%; in the test with NCI/ADR-RES ovarian, 105%; in the test with T-47D breast, 113%; in the test with BT-549 breast, 110%. The growth in the test on MDA-MB-435 melanoma is 113%; in the test with SW-620 colon, 107%; with MCF7 breast, 105%; in the test with HCT-116 colon, 107%; in the test on HCC-2998 colon, 114%; in the test with KM12 colon, 108%.

Turning to `COc1ccc(/C=C(\C#N)c2cc3ccccc3n2C(C)=O)cc1`, the growth in the test with SR leukemia is 47.3%; with RPMI-8226 leukemia it was 83.2%; in the test with OVCAR-8 ovarian, 103%; in the test with OVCAR-5 ovarian, 104%; in the test on OVCAR-4 ovarian it was 96.5%; with SK-OV-3 ovarian it was 107%. Besides, the growth in the test with IGROV1 ovarian was 89.8%; with OVCAR-3 ovarian, 92.8%; with HS 578T breast, 87.4%; in the test with NCI/ADR-RES ovarian, 55.6%; with T-47D breast, 78.5%; in the test with BT-549 breast it was 82.6%. The growth in the test on MDA-MB-435 melanoma was 9.69% (active); in the test with SW-620 colon, 59.5%; with MCF7 breast, 53.7%; with HCT-116 colon it was 81.1%; in the test with HCC-2998 colon, 81.2%; with KM12 colon, 57.1%.

On to `O=C1c2cccc3cccc(c23)C(=O)N1CC#Cc1ccc2c3c(cccc13)C(=O)N(CCN1CCNCC1)C2=O`, for which the growth is 2.23% (active) in the test with SR leukemia; 8.66% (active) in the test with RPMI-8226 leukemia; 93.9% with OVCAR-8 ovarian; 92.1% with OVCAR-5 ovarian; 85.3% with OVCAR-4 ovarian; 132% with SK-OV-3 ovarian. Further, the growth was 91.4% in the test on IGROV1 ovarian; 106% with OVCAR-3 ovarian; 106% with HS 578T breast; 102% with NCI/ADR-RES ovarian; 38.3% in the test on T-47D breast; 101% with BT-549 breast. Besides, the growth in the test on MDA-MB-435 melanoma was 105%; with SW-620 colon, 28.3%; in the test with MCF7 breast, -43.9% (active); in the test on HCT-116 colon, -64.1% (active); in the test with HCC-2998 colon, 104%; in the test with KM12 colon, 98.9%.

In the case of `COc1ccc2c(c1)c(-c1nc(-c3c[nH]c4ncccc34)cs1)cn2CCN`, the growth in the test on SR leukemia was 0.217% (active); in the test on RPMI-8226 leukemia it was 52.7%; with OVCAR-8 ovarian, 70.5%; in the test with OVCAR-5 ovarian, 88.6%; in the test with OVCAR-4 ovarian it was 57.1%; in the test with SK-OV-3 ovarian, 60.7%. Further, the growth was 30.4% with IGROV1 ovarian; 70.5% in the test on OVCAR-3 ovarian; 62.3% in the test with HS 578T breast; 84.1% in the test with NCI/ADR-RES ovarian; 25.7% in the test with T-47D breast; 88.2% in the test with BT-549 breast. Further, the growth was 68.9% in the test on MDA-MB-435 melanoma; 55.3% in the test with SW-620 colon; 36.5% in the test on MCF7 breast; 53.5% in the test on HCT-116 colon; 94.9% with HCC-2998 colon; 24.4% in the test on KM12 colon.
